In PubChem BioAssay (NCI):
This is part of a sample that, as a whole, favours compounds with a hit. Of some 83,000 tested, about 20% had one in any assay.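 48-hour exposure, single concentration, 96-well plates; percent growth endpoint where 0 means no net growth. Active: below 10.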 Active and inactive are the calls of the source.

Tested on: MDA-MB-468 breast
Assay: NCI-60 one-dose screen, 48 h (100 = growth as untreated, 0 = no growth, -100 = all killed)
Details: 10 µM unless noted

Structure (SMILES)	growth
O=C(/C=C/c1ccc(C(F)(F)F)cc1)c1ccc(Nc2nc(NCCO)nc(N3CCOCC3)n2)cc1	20.4% (inactive)
COc1ccc(/C(=N/O)c2cc(OC)c(OC)c(OC)c2)c(OC)c1N	27.8% (inactive)
C#CC[C@@H]1C[C@]2(C)[C@H]3CC[C@@H]4[C@H]5C(C(=C)C)CC[C@]5(C(=O)NCCCCN)CC[C@@]4(C)[C@]3(C)CC[C@H]2C(C)(C)[C@H]1OC(C)=O (stereo not given in full)	-53.7% (active)
O=C(N/N=C/c1ccc(Cl)cc1)c1ccc(Cc2n[nH]c(=O)c3cccnc23)cc1	89.8% (inactive)
NC(N)=NN=C(c1ccccc1)c1ccccc1	-31.3% (active)
NS(=O)(=O)c1cc(Br)c2c(c1)S(=O)(=O)NCN2	126% (inactive)
C=CCn1c(SCC(=O)Nc2ccc(/C(C)=N\O)cc2)nnc1-c1cc(-c2ccc(OC)cc2)nc2ccccc12	17.3% (inactive)
CCOC(=O)COc1ccc2c(c1)O/C(=C\c1ccc(O)cc1)C2=O	91.9% (inactive)
NC(N)=Nc1ccc(Oc2cccc(NC(N)=Nc3ccc(I)cc3F)c2)cn1	-8.03% (active)
N#Cc1c(NC(=O)c2ccc(F)c(Cl)c2)sc2c1CCC(=O)C2	-20% (active)
c1ccc2c(c1)Oc1ccccc1C2C1c2ccccc2Oc2ccccc21	107% (inactive)
COC(=O)c1ccc(NC(=O)CSc2nc(-c3ccc(F)cc3)nc3ccccc23)cc1	80.1% (inactive)
Clc1cc(Cl)c(OCCCCCCN2CCNCC2)c(Cl)c1	-12.2% (active)
COc1cnc2c(c1)C(=O)c1c-2n(CCCn2ccnc2)c(=O)c2cc(OC)c(OC)cc12	-25.7% (active)
COc1ccccc1-[n+]1cc(-c2ccc(-c3ccccc3)cc2)n2c1CCCCC2	-23.5% (active)
O=C(CN1CCN(c2cc3c(cc2F)c(=O)c(C(=O)N/N=C/c2ccccc2O)cn3C2CC2)CC1)N/N=C\c1ccccc1O	-4.47% (active)
Cn1cc(-c2csc(-c3cn(C)c4ncccc34)n2)c2cc(F)cnc21	-10.1% (active)
O=C(CCl)Oc1ccc(-c2ccccc2)c(Br)c1	97.5% (inactive)
CCCCCCCCCCCCNC(=O)N[C@H](C(=O)N[C@H]1/C=C/CCNC(=O)/C=C/[C@H](C)NC1=O)C(C)C	-66.6% (active)
C=C1C(=O)O[C@H]2[C@H]1CC/C(COC(=O)NCc1ccc(Cn3c(=O)sn(CCCI)c3=O)cc1)=C\CC[C@@]1(C)O[C@@H]21	-28.8% (active)

Structure (SMILES)	growth
CC(C)(CO)N(CCO)CCO	95.1% (inactive)
CCOC(=O)CNC(=O)CCCCSc1ncnc2nc[nH]c12	95.4% (inactive)
COCCNC(=O)Cc1cc(-c2ccc(Cl)cc2)n(-c2ccccc2)c1C	73% (inactive)
COc1ccc(Cn2c(C(N)=O)cc3c2-c2nc(N)ncc2CCC3)cc1	82.1% (inactive)
COc1cc(N=C2C(=O)N(Cc3ccccc3)c3ccccc32)cc(OC)c1OC	103% (inactive)
CC(C)NCC(O)COc1ccc(CC(N)=O)cc1 (stereo not given)	102% (inactive)
COc1ccc(OC)c([N+](=O)[O-])c1C(=O)CNC(C)=O	98% (inactive)
CCN(CC)C(=O)c1cccnc1	109% (inactive)
CC(=O)c1ccc(NC(=O)Nc2ccc(S(=O)(=O)Nc3ccc(Cl)nn3)cc2)cc1	107% (inactive)
CC(C)COC(=O)NC(C)(C)C	96.5% (inactive)
N#CC(C#N)N=Nc1ccc(Br)cc1	0.0168% (active)
O=S(=O)(Nc1ccc2ccccc2c1)N1CCCCC1	12.8% (inactive)
CCN1C(=O)N(CC)C2C1NN=c1s/c(=C\c3ccc(Cl)cc3Cl)c(=O)n12 (stereo not given)	5.35% (active)
COS(=O)(=O)c1ccc(Br)cc1	102% (inactive)
C=C(C)[C@@H]1CC[C@]2(C)[C@H](CC=C3[C@@H]4CC(C)(C)CC[C@]4(CO)CC[C@]32C)[C@@]1(C)CCCN	-56.3% (active)
CCCNCCC(C)=O	127% (inactive)
CSc1nn(-c2ccccc2)c2ncnc(Oc3ccccc3)c12	88.6% (inactive)
COc1ccc(NC(=O)c2cccc(-c3cc(=O)c4c(O)c(OC)c(OC)cc4o3)c2)cc1	84.3% (inactive)
CCOC(=O)c1cc(C(=O)c2ccc(OC)c(OC)c2)n2c1ccc1ccccc12	97% (inactive)
COC(=O)c1ccc([N+](=O)[O-])c(C)c1	102% (inactive)
